# According to the supplement of paper PMC3334620:
# Whole data set: some 33,000 sequences, median “E-score (-0.5 to 0.5)” near -0.0014, cut for the highest 2% near 0.25. For the sample, the highest values were picked, then their nearest neighbours and some sequences at random.
# Target: T1, Cad1 (UniProt P24813)
# T1 sequence: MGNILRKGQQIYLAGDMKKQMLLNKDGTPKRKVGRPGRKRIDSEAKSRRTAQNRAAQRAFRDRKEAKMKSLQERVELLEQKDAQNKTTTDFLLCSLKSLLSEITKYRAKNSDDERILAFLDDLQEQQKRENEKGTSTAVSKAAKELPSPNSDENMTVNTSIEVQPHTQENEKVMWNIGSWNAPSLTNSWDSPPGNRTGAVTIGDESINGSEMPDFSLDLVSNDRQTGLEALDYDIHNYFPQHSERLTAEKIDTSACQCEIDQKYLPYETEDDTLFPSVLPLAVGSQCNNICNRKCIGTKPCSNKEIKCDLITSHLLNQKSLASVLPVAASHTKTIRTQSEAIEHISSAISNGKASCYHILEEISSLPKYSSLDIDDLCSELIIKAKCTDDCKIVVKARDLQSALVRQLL
# Assay: PBM E-score (8-mer binding enrichment) (E-score (-0.5 to 0.5)); higher = stronger / more preferred TF binding
# Details: protein concentration: 100 nM; construct: GST-full length
# Procedure, shortened: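 Using PURExpress in vitro transcription/translation, GST-tagged yeast transcription factors were made in full-length or DNA-binding-domain form. These were applied at about 100-200 nM to double-stranded universal all-10-mer Agilent arrays, and bound protein was detected with fluorescent anti-GST. Scans were normalised with masliner before the Universal PBM Analysis Suite assigned E-scores to ungapped eight-base words pooled with their reverse complements.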
row,Sequence,PBM E-score
1,ACAAATTG,0.202
2,CCGGTCTC,-0.161
3,ACGAAATA,0.201
4,CTATACTA,0.0535
5,CCGTTCCC,-0.0828
6,GGACTTGA,-0.232
7,AATACACA,0.144
8,AATAATTG,0.0365
9,AGGCAGGG,-0.133
10,ATGTTTTA,0.0134
11,ACGCATTG,-0.0523
12,AATTAGGA,0.0377
13,CCATTGTC,0.00119
14,AACGAAAG,0.0872
15,TGGGAACA,-0.0827
16,CTAAAATA,0.0866
17,AACGTAGA,0.0503
18,ACATAACT,0.0912
19,CGCGTACA,-0.008
20,GGTTAGAA,-0.111
21,AATTAGTA,0.316
22,CTGACAAA,0.444
23,GTTATCAA,0.129
24,ATCGAACG,-0.0756
25,ACACTATC,0.115

row,Sequence,PBM E-score
1,AATTTGGG,0.0286
2,GACAAATC,0.306
3,ACGTCCGA,-0.0154
4,CACGACTA,-0.148
5,ACCACTAT,0.0199
6,ACGCGCGC,0.216
7,CCGCGCTC,0.097
8,GCCTCAGC,-0.0857
9,ATTGTCAA,0.084
10,ATTTAGTA,0.293
11,ATATCAAC,0.253
12,AAATATTA,0.298
13,GTGCGCAA,0.0688
14,AATTTATC,0.293
15,AGCACTAA,0.094
16,GACTAAAA,0.114
17,ACCGCGCG,0.225
18,CCGCCGTC,0.117
19,GGAGCAAC,-0.0625
20,ATTAACAC,0.275
21,TACTTATA,0.0796
22,ATACTCTG,0.0457
23,GACAAATA,0.293
24,ACGCGGCC,-0.0773
25,CAGTCCAG,-0.0544

row,Sequence,PBM E-score
1,ATGTAACG,0.257
2,AATGTAAT,0.324
3,AGCACACT,-0.0625
4,CATTTCAA,0.174
5,ACTTAGTA,0.213
6,AAGCGCCT,-0.165
7,AATCGATG,0.271
8,ATGCTTAC,0.112
9,TAAAAATA,0.277
10,GGTAGTCA,-0.206
11,GGCTGGTA,-0.18
12,ACGAGACC,-0.00034
13,CCCGGAAA,0.134
14,ACGGAACC,0.218
15,CAGCTGTC,0.253
16,CCGGTAGC,-0.164
17,CATCGCGA,0.25
18,GATCAAGC,-0.0801
19,ACACGCGA,0.143
20,CATCCTCG,0.0642
21,AATATGTC,0.17
22,GGCGCTAA,-0.0255
23,ATGCCGTC,-0.0686
24,CACGACAG,0.0344
25,ATGCGACC,0.0488

row,Sequence,PBM E-score
1,AGAGCGAG,-0.0569
2,AGTACGAA,0.22
3,CGCTCCAA,0.0125
4,CTCCATGA,0.0675
5,AAGCTCGA,0.263
6,GAACATAC,0.0334
7,CCAATTGA,0.0388
8,GGTAGCCA,-0.0237
9,AAATTTTC,0.0644
10,CTACTTCA,-0.0482
11,CTGAGGGA,-0.0379
12,GCGGCCGC,0.175
13,AACGCGCT,0.0463
14,CATCTCCA,0.09
15,ACGCAGAC,0.0915
16,GCATCTAA,0.194
17,CATTATAA,0.104
18,ATCCGTTA,0.303
19,AGGAGACT,-0.286
20,GAGGTGGC,-0.149
21,CCAATTTC,0.105
22,GGCGACCC,-0.332
23,GCGCGAAA,0.308
24,GATAATAA,0.0805
25,AATAAAAT,0.166

row,Sequence,PBM E-score
1,AAATTAAG,0.0523
2,CAATTTTC,0.125
3,GGTTGAGA,-0.224
4,CAGTAAGA,0.194
5,CGACGTTC,-0.265
6,TATAAGAA,0.0437
7,CTTCACGA,-0.199
8,ATATCGTG,0.164
9,AGCGCGAG,0.0178
10,ACTCGACG,0.0798
11,TTGACCAA,0.0548
12,ATAAGCAA,0.296
13,GGGTGGCA,-0.124
14,ATGTAAGC,0.305
15,GACTAAGC,0.228
16,GCGCAGAA,0.262
17,ACAGCTGA,-0.0375
18,GTGAGTAA,0.129
19,ATGCATCA,0.308
20,AGGATCTA,-0.266
21,ATCGATGA,0.13
22,ATGGTCGC,-0.127
23,CAATCGAA,0.0916
24,ACGGATCC,-0.0362
25,CAATCGCA,0.00664

row,Sequence,PBM E-score
1,ATACTTAC,0.0308
2,ACCACCAA,-0.0937
3,CGAGTGTA,-0.0885
4,ATTTATAA,0.341
5,GATTAAGA,0.18
6,TCTTATCA,0.267
7,TATTAATA,0.339
8,AATAAATG,0.0809
9,ATCATTGG,-0.0561
10,AATTTTGT,0.143
11,GGCGCAGA,0.00055
12,AATGTAAG,0.264
13,ATCCGTTC,0.229
14,CGAACCGA,0.262
15,AATCGCAT,0.0873
16,TCCGGAAA,0.252
17,CAGCCATG,-0.077
18,CTATATCC,-0.0465
19,ATACTACA,0.264
20,ATAAGAAT,0.284
21,ACACGAAG,0.0492
22,AGTAACAA,0.082
23,AATACACC,0.255
24,AAACGGAA,0.266
25,AACGCGAA,0.298

row,Sequence,PBM E-score
1,CCCGTATC,-0.15
2,CACTGCGC,-0.0286
3,GGCGGCTA,0.0654
4,GCTGACAC,0.247
5,AATTAATT,0.285
6,ATACCATG,-0.0699
7,TTAAGCAA,-0.0269
8,ACCCGGAC,-0.179
9,CATAGGGC,-0.163
10,AATTTTAT,0.295
11,GACACAGC,0.0664
12,ATATATCC,0.297
13,CGTTCGTC,0.248
14,CTAAGACC,-0.0662
15,ATAAGCGG,0.0934
16,ATCGTGCC,0.102
17,CGATCGCA,0.169
18,AAATGATC,-0.133
19,CGCGCTTC,0.0321
20,GTTTGTTA,0.202
21,CTTCCGCA,0.0248
22,TGTGTTAA,0.19
